# Several values for one entry are separate records, joined by “and”; a condition that tells them apart may be missing. Identical values can stand only once. Records with an inconclusive call do not appear. Entries that show only a call come without a potency. Some compounds were tested as several samples or in several runs, with calls that do not always agree. Activity calls are given as the source filed them. Unless noted, calls come from the whole dose curve; as a rule, active = well fitted curve in the direction sought with a large enough effect in the repeat runs; inconclusive = weak or mixed curves; inactive = no such curve, though single readings can be large; an effect the other way counts as inactive or inconclusive.
# Tests used:
# [1] = qHTS assay to identify small molecule antagonists of the estrogen related receptor (ERR) signaling pathway from Tox21 library - cell viability counter screen (AID 1224834); note: nearly all actives have a fitted effect of over 30% in size; note: potency is the fitted concentration of half-maximal effect
# How it was run: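 Seeded ERR cells were rested 6 h at 37 C/5% CO2 before compounds, positive and negative controls or DMSO were added. Incubation continued for 17.5 h, and viability was then quantified by CellTiter-Fluor fluorescence.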
# [2] = target: Luciferin 4-monooxygenase (Photinus pyralis) (UniProt P08659); experiment: qHTS assay to identify small molecule inhibitors of firefly luciferase (AID 1224835); note: nearly all actives have a fitted effect of over 25% in size; note: potency is the fitted concentration of half-maximal effect
# Chain of Luciferin 4-monooxygenase (Photinus pyralis) (P08659 whole entry, looked up): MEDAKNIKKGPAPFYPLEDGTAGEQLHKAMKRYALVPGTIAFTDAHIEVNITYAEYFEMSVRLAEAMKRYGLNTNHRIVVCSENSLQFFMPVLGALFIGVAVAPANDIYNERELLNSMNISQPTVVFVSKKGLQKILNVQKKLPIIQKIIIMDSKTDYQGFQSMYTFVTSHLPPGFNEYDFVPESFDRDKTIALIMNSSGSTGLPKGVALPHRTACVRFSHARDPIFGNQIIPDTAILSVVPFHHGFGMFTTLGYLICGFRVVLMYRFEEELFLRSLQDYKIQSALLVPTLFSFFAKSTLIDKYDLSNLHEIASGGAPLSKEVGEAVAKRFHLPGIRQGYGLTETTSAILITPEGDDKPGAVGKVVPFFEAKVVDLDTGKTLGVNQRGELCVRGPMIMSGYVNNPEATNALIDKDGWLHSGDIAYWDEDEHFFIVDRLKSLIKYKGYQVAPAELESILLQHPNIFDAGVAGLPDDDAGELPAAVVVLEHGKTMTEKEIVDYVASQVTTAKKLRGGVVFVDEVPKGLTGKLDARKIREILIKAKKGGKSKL
# How it was run: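 Biochemical qHTS: compounds run as interplate titrations against purified firefly enzyme, with D-luciferin and ATP each at its KM concentration. Light output recorded by CCD imaging.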
# [3] = qHTS assay to identify small molecule agonists of the constitutive androstane receptor (CAR) signaling pathway - cell viability counter screen (AID 1224836); note: nearly all actives have a fitted effect of over 45% in size; note: potency is the fitted concentration of half-maximal effect
# How it was run: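 HepG2-CYP2B6-hCAR, 2500 cells/well, 4 h pre-incubation; cpd 15 conc + PK11195 0.75 uM final; 23 h, 37 C/5% CO2; CellTiter-Fluor, fluorescence.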
# [4] = qHTS assay to identify small molecule antagonists of the constitutive androstane receptor (CAR) signaling pathway - cell viability counter screen (AID 1224837); note: nearly all actives have a fitted effect of over 45% in size; note: potency is the fitted concentration of half-maximal effect
# How it was run: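 To flag cytotoxic false antagonists, HepG2 hCAR/CYP2B6-2.2kb cells were treated 23 hr with 15-concentration compound series and 50 nM CITCO at 37 C/5% CO2; CellTiter-Fluor fluorescence was the measured end point.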
# [5] = target: Nuclear receptor subfamily 1 group I member 3 (Homo sapiens) (UniProt Q14994); experiment: qHTS assay to identify small molecule antagonists of the constitutive androstane receptor (CAR) signaling pathway (AID 1224838);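 note: HepG2 cells stably expressing hCAR with CYP2B6 luciferase reporter stimulated by CITCO; nearly all actives have a fitted effect of over 40% in size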; note: potency is the fitted concentration of half-maximal effect
# Chain of Nuclear receptor subfamily 1 group I member 3 (Homo sapiens) (Q14994 whole entry, looked up): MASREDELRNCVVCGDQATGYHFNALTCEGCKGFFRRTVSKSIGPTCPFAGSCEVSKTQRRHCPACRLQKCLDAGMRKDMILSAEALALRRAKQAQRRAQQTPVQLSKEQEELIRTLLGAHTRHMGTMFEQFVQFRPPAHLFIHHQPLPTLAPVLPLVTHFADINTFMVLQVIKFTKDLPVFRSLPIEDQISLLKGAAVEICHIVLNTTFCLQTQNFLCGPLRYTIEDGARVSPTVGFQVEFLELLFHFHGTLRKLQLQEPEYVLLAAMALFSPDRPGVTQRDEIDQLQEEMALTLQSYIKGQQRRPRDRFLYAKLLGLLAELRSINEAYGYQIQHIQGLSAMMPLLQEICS
# How it was run: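 Human hepatoma HepG2 cells expressing hCAR and a CYP2B6 promoter (2.2 kb) luciferase construct; compound titration (15 points) with 50 nM CITCO final, 24 h at 37 C/5% CO2; luminescence via ONE-Glo after 30 min at room temperature.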
# [6] = target: Nuclear receptor subfamily 1 group I member 3 (Homo sapiens) (UniProt Q14994); experiment: qHTS assay to identify small molecule agonists of the constitutive androstane receptor (CAR) signaling pathway (AID 1224839); note: nearly all actives have a fitted effect of over 15% in size; note: potency is the fitted concentration of half-maximal effect;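 for activation: HepG2 cells stably carrying human CAR and a CYP2B6 luciferase reporter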
# How it was run: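 HepG2-CYP2B6-hCAR cells, 2500/well, 4 h pre-incubation; compounds 15 conc.; PK11195 0.75 uM final; 24 h, 37 C/5% CO2; ONE-Glo luciferase read.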
# [7] = qHTS assay to identify small molecule antagonists of the estrogen related receptor signaling pathway with the pleiotropic PPARgamma coactivator (PGC) from Tox21 10K library (AID 1224841; call rule not given here; note: actives are mostly falling curves and most rising ones were filed inactive; nearly all actives have a fitted effect of over 50% in size; note: potency is the fitted concentration of half-maximal effect)
# How it was run: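 Test chemicals dissolved in DMSO were applied to pre-incubated (6 h) PGC/ERR cells at 2,000 cells/well for an 18 h, 37 C treatment; reporter luminescence was then read using One-Glo.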
# [8] = qHTS assay to identify small molecule agonists of the estrogen related receptor signaling pathway with the pleiotropic PPARgamma coactivator (PGC) from Tox21 10K library (AID 1224842); note: nearly all actives have a fitted effect of over 15% in size
# How it was run: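 PGC/ERR reporter cell line, 2,000 cells per well, incubated 6 h at 37 C before 23 nL compound in DMSO was added. After 18 h at 37 C, One-Glo luminescence read following 30 min at room temperature.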
# [9] = target: Thyrotropin receptor (Homo sapiens) (UniProt P16473); experiment: qHTS assay to identify small molecule agonists of the thyroid stimulating hormone receptor (TSHR) signaling pathway (AID 1224843; calls by dose curve; note: nearly all actives have a fitted effect of over 45% in size)
# Chain of Thyrotropin receptor (Homo sapiens) (P16473 whole entry, looked up): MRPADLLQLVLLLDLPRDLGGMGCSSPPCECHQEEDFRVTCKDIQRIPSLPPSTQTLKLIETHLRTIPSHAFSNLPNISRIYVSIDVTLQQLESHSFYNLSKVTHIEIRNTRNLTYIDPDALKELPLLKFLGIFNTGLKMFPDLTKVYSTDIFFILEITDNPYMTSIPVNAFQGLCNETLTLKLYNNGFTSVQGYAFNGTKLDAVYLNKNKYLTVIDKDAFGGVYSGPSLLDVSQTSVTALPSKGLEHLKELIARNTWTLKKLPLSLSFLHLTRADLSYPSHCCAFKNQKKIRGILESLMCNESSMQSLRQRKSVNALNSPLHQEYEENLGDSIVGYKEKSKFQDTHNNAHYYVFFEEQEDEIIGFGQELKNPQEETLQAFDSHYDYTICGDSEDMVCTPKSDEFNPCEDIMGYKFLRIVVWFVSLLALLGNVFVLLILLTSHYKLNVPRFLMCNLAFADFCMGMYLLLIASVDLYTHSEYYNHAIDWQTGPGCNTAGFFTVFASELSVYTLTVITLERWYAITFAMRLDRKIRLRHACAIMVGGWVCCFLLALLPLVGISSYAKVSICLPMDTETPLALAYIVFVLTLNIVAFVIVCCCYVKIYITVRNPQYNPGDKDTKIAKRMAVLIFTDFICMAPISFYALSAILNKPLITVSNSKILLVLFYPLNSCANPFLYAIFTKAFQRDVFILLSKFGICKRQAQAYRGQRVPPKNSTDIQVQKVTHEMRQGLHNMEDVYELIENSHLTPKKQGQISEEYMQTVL
# How it was run: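 HEK293/TSHR, 800 cells/well; cpd 30 min RT; add cAMP-d2 + anti-cAMP-cryptate, 1 h RT; fluorescence read on plate reader. 15-pt titration, n=3.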
# [10] = qHTS assay to identify small molecule agonists of the hypoxia (HIF-1) signaling pathway - cell viability counter screen (AID 1224844; calls by dose curve; note: nearly all actives have a fitted effect of over 50% in size)
# How it was run: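 HRE-bla ME-180; 0.5% dFBS; cpd 17 h, 37C, 5% CO2; CellTiter-Glo lum., 30 min RT, post-FRET read, same wells.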
# [11] = qHTS assay to identify small molecule agonists of H2AX (AID 1224845; active = well fitted activation curve with a large enough effect in the signal ratio in the repeat runs, not every such curve was filed as active; the % refers to the signal ratio)
# How it was run: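 Wild-type CHO-K1 cells, plated overnight, exposed 3hr at 37C to 15 concentrations (0.76% DMSO final). Lysed, then HTRF anti-pH2AX (S139) cryptate and anti-H2AX-d2 antibodies, 24 hr room temperature; 665/620 nm emission read.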
# [12] = qHTS assay to identify small molecule agonists of the hypoxia (HIF-1) signaling pathway (AID 1224846; active = well fitted activation curve with a large enough effect in the signal ratio in the repeat runs, not every such curve was filed as active; the % refers to the signal ratio)
# How it was run: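 Reporter induction in HRE-bla ME-180 cells is taken as agonism: cells sit 5 hrs after plating, receive compounds or DMSO only, incubate 17 hrs at 37C under 5% CO2, and are loaded with CCF4-AM for beta-lactamase FRET measurement.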
# [13] = qHTS assay to identify small molecule agonists of H2AX - cell viability counter screen (AID 1224847; calls by dose curve; note: nearly all actives have a fitted effect of over 30% in size; note: potency is the fitted concentration of half-maximal effect)
# How it was run: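 Cells plated first: CHO-K1, 1000 per well in 10% FBS medium, incubated overnight at 37C. Then 15-point compound titration added (final DMSO 0.76%) for 3 hr. Finally CellTiter-Glo added and luminescence read.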
# [14] = qHTS assay to identify small molecule antagonists of the estrogen related receptor (ERR) signaling pathway from Tox21 library (AID 1224848); note: nearly all actives have a fitted effect of over 50% in size; note: potency is the fitted concentration of half-maximal effect
# How it was run: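 Compounds dissolved in DMSO are pin-transferred onto ERR reporter cells (2,000 per well) that have settled for 6 h at 37 C. Plates then incubate 18 h at 37 C before ONE-Glo luciferase reagent and a luminescence read 30 min later.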
# [15] = qHTS assay to identify small molecule agonists of the estrogen related receptor (ERR) signaling pathway from Tox21 library (AID 1224849; calls by dose curve; note: nearly all actives have a fitted effect of over 15% in size); settings: ERR reporter cell line, ONE-Glo luciferase, 18 h
# How it was run: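 Tox21 compounds tested for ERR agonism in an NTP reporter cell line: 18 h treatment at 37 C, then ONE-Glo luminescence.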
# [16] = qHTS RealTime-Glo MT Cell Viability Assay in HepG2 cells - 24 hour (AID 1224867); note: nearly all actives have a fitted effect of over 50% in size
# How it was run: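 HepG2 cells (600/well) were dispensed with RealTime-Glo reagents, incubated 5 h at 37 °C, then treated with compounds in DMSO for up to 40 h. Nonlytic NanoLuc luminescence reflecting viable cells was read at each stated time point.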
# [17] = A CellTox Green Cytotoxicity Assay to monitor cytotoxicity in HEK293 cells - 0 hour (AID 1224869); note: nearly all actives have a fitted effect of over 50% in size
# How it was run: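 Tox21 screen in HEK293: membrane-impermeant cyanine dye fluoresces on binding dead-cell DNA; compound pinned 5 h post-seeding, plates held at 37 C, signal read repeatedly through 40 h.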
# [18] = qHTS assay to identify small molecule antagonists of the estrogen related receptor signaling pathway with the pleiotropic PPARgamma coactivator (PGC) from Tox21 10K library - cell viability counter screen (AID 1224840; active = well fitted cell-killing curve with a large enough effect in the repeat runs, not every such curve was filed as active; note: nearly all actives have a fitted effect of over 40% in size)
# How it was run: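 Seeded PGC/ERR cells (2,000/well, 6 h, 37 C/5% CO2) get compound by pin tool; 17.5 h incubation at 37 C; CellTiter-Fluor added, 30 min, fluorescence measured.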
# [19] = qHTS RealTime-Glo MT Cell Viability Assay in HEK293 cells - 32 hour (AID 1224868)
# How it was run: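 HEK293 cells seeded with NanoLuc/prosubstrate reagent, rested 5 h at 37 C, then dosed and kept at 37 C up to 40 h. Nonlytic real-time luminescence from viable cells read at 0, 8, 16, 24, 32 and 40 h.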
Compound,Potency [1],Potency [2],Potency [3],Potency [4],Potency [5],Potency [6],Potency [7],Potency [8],Potency [9],Potency [10],outcome [11],Potency [12],Potency [13],Potency [14],"activity change, positive = activation ([15]; at 42.5 µM (top of the series))","activity change, positive = activation ([15]; at 92.4 µM (top of the series))",Potency [16],Potency [17],Potency [18],Potency [19]
O=C(Nc1ccc(Cl)cc1)Nc1ccc(Cl)c(Cl)c1,12.1 µM (active) and 6.86 µM (active) and 18.8 µM (active),5.62 µM (active) and 10 µM (active) and 9.77 µM (active),17.2 µM (active),15.4 µM (active),inactive,3.44 µM (active) and 4.22 µM (active),12.1 µM (active) and inactive,inactive,inactive,inactive,inactive,inactive,22.5 µM (active) and 28.4 µM (active) and 22 µM (active),5.42 µM (active) and 11.9 µM (active),-29.5% (inactive),-26.7% (inactive) and -3.58% (inactive),inactive,inactive,,
Cc1[nH]c(=O)c(C#N)cc1-c1ccncc1,inactive,inactive,inactive,inactive,,inactive,,,,inactive,inactive,,inactive,,,,inactive,inactive,inactive,inactive
CC(C)(C)NC(=O)[C@H]1CC[C@H]2[C@@H]3CC[C@H]4NC(=O)C=C[C@]4(C)[C@H]3CC[C@]12C,inactive,inactive,inactive,inactive,inactive,inactive,,,,inactive,inactive,,inactive,,,,inactive,inactive,inactive,inactive
CCC(C)c1ccccc1O (centres undefined),inactive,inactive,inactive,inactive,,inactive,inactive,inactive,inactive,inactive,inactive,inactive,inactive,inactive,,-6.99% (inactive) and 2.48% (inactive),inactive,inactive,inactive,
COc1c(Cl)c(Cl)c(Cl)c(Cl)c1Cl,inactive,inactive,inactive,inactive,inactive,,inactive,inactive,inactive,inactive,inactive,inactive,inactive,inactive,,0.259% (inactive) and 0.227% (inactive),inactive,inactive,inactive,inactive
S=C(NC1CCCCC1)NC1CCCCC1,13.7 µM (active),inactive,inactive,inactive,13.4 µM (active) and 8.63 µM (active),inactive,23.9 µM (active) and 21.7 µM (active),inactive,inactive,,inactive,inactive,inactive,15.1 µM (active) and inactive,,-59.4% (inactive) and -64.8% (inactive),inactive,inactive,,

# Source: PubChem BioAssay (Tox21)
